# Test results reported in the supplement of paper PMC10338343.
# ± gives the standard deviation.
# Test system: MILI (PIWIL2) piRISC loaded with L1MC piRNA (26 nt)
# Experiment: pre-steady-state target cleavage rate (min^-1); guide: L1MC piRNA 5'p-UAACUAAAUACUAUGCAAGCUGUAGG; MIWI and MILI are mouse PIWI proteins and EfPiwi is from a freshwater sponge; tags in brackets are library labels; higher = faster piRNA-guided slicing of the target
# Details: auxiliary factor: 500 nM mouse GTSF1
# How it was run: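 Using HEPES–potassium acetate buffer at 33 °C, 1 nM active affinity-purified piRISC with a single synthetic guide was mixed with 0.1 nM transcribed, DNA-blocked target RNA library for 0–8 or 0–960 min, with or without 500 nM GTSF1 partner protein. Uncleaved targets were sequenced and normalised to depth and to weakly complementary targets, and three trials were pooled with k3 capped at 0.0001 min^-1. A burst-and-steady-state fit gave the pre-steady-state cleavage rate.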
row,Sequence,pre-steady-state target cleavage rate
1,UCCUGGUACACCUUGCAAAGUAUUUAGUUA,0.0646 ± 0.011
2,UCCUGGAUGUCGUAGCAUAGUAUAUAGUUA,0.0653 ± 0.016
3,UCCUGGAUGUCCUUGCAUAGUGAUUUAGUUA,0.0104 ± 0.0052
4,UCCUGGAUGUCGAUAGCAUAGUAUUUAGUUA,0.0459 ± 0.014
5,UCCUGGAUCAGAUUGCAUAGUAUUUAGUUA,0.205 ± 0.013
6,UCCUGGAUGUCGAUGCAUAGUAUUUAGUUC [g2:g17:cont:t1C],0.0657 ± 0.0091
7,UCCUGGAUGUGGUUGCAUAGUAUUUUGUUA,0.0586 ± 0.023
8,UCCUGGAUGUCCUUGCAUUGUUUUUAGUUA,0.00791 ± 0.0055
9,UCCUGGAUGAGCUUGCAUUGUAUAUAGUUA,0.0992 ± 0.012
10,UCCUGGUACAGCUAGCAUAGUUUUUAGUUA,0.0495 ± 0.011
11,UCCUGGAUGUCCUUGCAUAGUAAAUAGUUA,0.034 ± 0.0081
12,UCCUGGAUGAGCAUGCAUACUAUUUAGUUA,0.0556 ± 0.011
13,UCCUGGAUGUCGUCGCAUAGUAUUUAGUUA,0.0893 ± 0.012
14,UCCUGCUACAGCUUGCAUUCUAUUUAGUUA,0.0454 ± 0.0087
15,UCCUGGAUGUGCUUACAUAGUAUUUAGUUA,0.122 ± 0.015
16,UCCUGGAUCAGCUUGCUUAGUAUUUACUUA,0.203 ± 0.025
17,UCCUGGAUGAGCUUGCAGAGUAUUUAGUUA,0.0869 ± 0.0095
18,UCCUCCUACACCUUGCAUUGUAUUUAGUUA,0.184 ± 0.021
19,UCCUGGAUGUGCUUGCAAAGUAAUUAGUUA,0.0171 ± 0.0056
20,UCCUGCUACAGCUUGCUUAGUAAUUAGUUA,0.18 ± 0.018
21,UCCUGGAUGUCCUUGCAUAGUUUUAAGUUA,0.0115 ± 0.0059
22,UCCUGGUACAGCUUGGAUAGUUUUUAGUUA,0.0597 ± 0.014
23,UCCUGGUACAGCUUCGAUAGUAUUUAGUAA,0.26 ± 0.046
24,UCCUGGAUGUCCUUGCAAAGUAUUUAGUAA,0.0311 ± 0.0099
